# Experimental data as given in PubChem BioAssay (Tox21).
# Where “and” joins values, the source holds several entries; their conditions need not be identical. Equal entries are not always repeated. A number with no mark means an inactive call. Records with an inconclusive call do not appear. Entries that show only a call come without a potency. Calls of active or inactive are those of the source. Unless noted, the call rests on the fitted dose curve; in most records, active means well fitted curve in the direction sought with a large enough effect in the repeat runs; inconclusive means weak or mixed curves; inactive means no such curve, though single readings can be large; an effect the other way counts as inactive or inconclusive.
# What was measured:
# [1] = qHTS assay for small molecule agonists of the p53 signaling pathway (AID 651631; calls by dose curve; further: nearly all actives have a fitted effect of over 15% in size)
# Procedure, shortened: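 Fluorescence intensity from cleaved LiveBLAzer B/G substrate (2 h, room temperature) served as the signal. Beforehand, HCT-116 reporter cells bearing p53 response elements were treated 16 h at 37 °C with DMSO-dissolved compounds.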
# [2] = qHTS assay for small molecules that induce genotoxicity in human embryonic kidney cells expressing luciferase-tagged ATAD5 (AID 651632); further: nearly all actives have a fitted effect of over 15% in size
# Procedure, shortened: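 Luminescence read-out: after 16 hr compound exposure at 37C, ATAD5-luciferase HEK293T cells received Amplite, 30 min RT, then CCD imaging. A rise in signal marks genotoxic stress.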
# [3] = qHTS assay for small molecule agonists of the p53 signaling pathway - cell viability (AID 651633; calls by dose curve;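 further: p53RE-bla HCT reporter cells with a stable beta-lactamase p53 reporter; series mostly up to about 83 µM; nearly all actives have a fitted effect of over 30% in size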)
# Procedure, shortened: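 Viability counter-read: CellTiter-Glo luminescence (30 min, room temperature) in the same p53RE-bla plates. These plates had been exposed to compounds for 16 h at 37 C.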
# [4] = qHTS assay for small molecules that induce genotoxicity in human embryonic kidney cells expressing luciferase-tagged ATAD5 - cell viability (AID 651634; calls by dose curve; further: nearly all actives have a fitted effect of over 25% in size)
# Procedure, shortened: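 HEK293T ATAD5-luc cells, 2,000/well; compound 15.5 hr, 37C/5% CO2; CellTiter-Fluor 30 min, 37C; fluorescence read.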
# [5] = qHTS assay for small molecule disruptors of the mitochondrial membrane potential - cell viability (AID 720634; calls by dose curve;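 further: human HepG2 liver cancer cells; series mostly up to about 83 µM; nearly all actives have a fitted effect of over 20% in size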)
# Procedure, shortened: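 Luminescence from CellTiter-Glo (ATP content) gave viability in HepG2 cells, read in the same wells as the MMP dye assay after 1 hr compound exposure at 37 C.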
# [6] = qHTS assay for small molecule disruptors of the mitochondrial membrane potential (AID 720635); further: potency means the concentration at half of the fitted maximal effect
# Procedure, shortened: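 Mitochondrial membrane potential tracked with Mito-MPS dye, red aggregates (ex 540/em 590 nm) against green monomers (ex 490/em 535 nm). Compound treatment 1 hr at 37C, dye 30 min in HepG2.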
# [7] = qHTS assay to test for compound auto fluorescence at 590 nm (red) in HepG2 cells (AID 720674)
# Procedure, shortened: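 We screened compounds on adherent HepG2 cells, incubating them for an hour at 37 C in 5% CO2 before reading emission at 590 nm under 540 nm excitation; values reflect equivalence to Rose Bengal sodium fluorescence.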
# [8] = qHTS assay to test for compound auto fluorescence at 535 nm (green) in HepG2 cells (AID 720675)
# [9] = qHTS assay to test for compound auto fluorescence at 460 nm (blue) in HEK293 cells (AID 720678)
# Procedure, shortened: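 HEK293 cells (2,000 per well, medium with 10% dialyzed FBS) attached for 4-5 hr at 37C, then received compound and stood overnight at 37C, 5% CO2. Blue fluorescence was read at Ex/Em 405/460 nm and expressed relative to triamterene.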
# [10] = qHTS assay to test for compound auto fluorescence at 590 nm (red) in HEK293 cells (AID 720679)
# Procedure, shortened: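 HEK293 cells (2,000/well, medium with 10% dialyzed FBS) attached for 4-5 hr at 37C, received 23 nL compound and were incubated overnight at 37C, 5% CO2. Red fluorescence was then read at 540/590nm Ex/Em, referenced to Rose Bengal sodium.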
Structure (SMILES),Potency [1],Potency [2],Potency [3],Potency [4],Potency [5],Potency [6],outcome [7],outcome [8],outcome [9],outcome [10],"fluorescence, relative to Rose Bengal [7]","fluorescence, % of fluorescein control [8]","fluorescence, % of fluorescent control [10]"
C=CC(C)(O)CC/C=C(\C)CCC=C(C)C (stereo not given),inactive,inactive,inactive,inactive,inactive,12.4 µM (active) and 27.3 µM (active),inactive,inactive,inactive,inactive,–,–,–
CCCNC(C)C(=O)Nc1c(C)csc1C(=O)OC (stereo not given),inactive,inactive,inactive,inactive,inactive,inactive,–,–,–,–,0.288% [at 18.6 µM],-0.0675% [at 18.6 µM],-0.0511% [at 18.6 µM]
NCCC(O)(P(=O)(O)O)P(=O)(O)O,inactive,inactive,inactive,inactive,inactive,inactive,inactive,inactive,inactive,inactive,–,–,–
C=C(C)C(=O)OCCOP(=O)(O)O,inactive,inactive,inactive,inactive,inactive,inactive,inactive,inactive,–,inactive,–,–,–
NC(=O)Cc1cccc(C(=O)c2ccccc2)c1N,inactive,inactive,inactive,inactive,inactive,inactive,–,inactive,inactive,inactive,–,–,–
CCN1CC(CCN2CCOCC2)C(c2ccccc2)(c2ccccc2)C1=O (stereo not given),inactive,inactive,inactive,inactive,inactive,inactive,inactive,inactive,–,inactive,–,–,–
CCc1cc(Cl)c(OC)c(C(=O)NC[C@@H]2CCCN2CC)c1O,inactive,inactive,inactive,inactive,inactive,–,inactive,inactive,inactive,inactive,–,–,–
CC(C)CCCCCCc1ccc(OCCOCCO)cc1,inactive,inactive,inactive,inactive,inactive,inactive,inactive,inactive,–,inactive,–,–,–
CC(C)C(=O)OCC(C)(C)C(O)C(C)C (stereo not given),inactive,inactive,inactive,inactive,inactive,inactive,–,inactive,inactive,inactive,–,–,–
O=c1[nH]cnc2c1ncn2[C@@H]1O[C@H](CO)[C@@H](O)[C@H]1O,inactive,inactive,inactive,inactive,inactive,inactive,inactive,inactive,–,inactive,–,–,–
C=CCCC=C,inactive,inactive,inactive,inactive,inactive,–,inactive,inactive,inactive,inactive,–,–,–
CC1(C)O[C@@H]2C[C@H]3[C@@H]4CCC5=CC(=O)CC[C@]5(C)[C@@]4(F)[C@@H](O)C[C@]3(C)[C@]2(C(=O)CCl)O1,inactive,inactive,inactive,inactive,inactive,8.04 µM (active),–,–,–,–,-0.0973% [at 18.6 µM],-0.093% [at 18.6 µM],-0.0534% [at 18.6 µM]
CC(C)c1ccccc1,inactive,inactive,inactive,inactive,inactive,inactive,inactive,inactive,–,inactive,–,–,–
CCC(=O)Nc1ccc(O)cc1,inactive,inactive,inactive,inactive,inactive,inactive,inactive,inactive,–,inactive,–,–,–
C[C@]12CCC(=O)C=C1CC[C@@H]1[C@@H]2CC[C@@]2(C)[C@H]1CC[C@]2(O)C(=O)CO,inactive,inactive,inactive,inactive,inactive,–,inactive,inactive,inactive,inactive,–,–,–
Nc1cccc(S(=O)(=O)O)c1,inactive,inactive,inactive,inactive,inactive,0.0972 µM (active),inactive,inactive,–,inactive,–,–,–
CC(C)=CCC[C@](C)(O)[C@@H]1CC=C(C)CC1,inactive,inactive,inactive,inactive,inactive,30.6 µM (active),inactive,inactive,inactive,inactive,–,–,–
O=C1CCC(C2CCCCC2)CC1,inactive,inactive,inactive,inactive,inactive,inactive,inactive,inactive,–,inactive,–,–,–
